# Compounds without any hit were thinned out: in the full panel of roughly 83,000, 20% have a hit.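 Results are percent growth after 48 hours of single-concentration exposure. 100 means growth as in untreated cells, lower positive values show inhibition; negative values down to -100 show cell death.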 Values without a mark were called inactive. Activity calls are given as the source filed them.
# Tested on: NCI-H460 lung
# Assay: NCI-60 one-dose screen, 48 h (100 = growth as untreated, 0 = no growth, -100 = all killed)
# Conditions: 10 µM
# Protocol: Growth inhibition of the NCI-H460 human Non-Small Cell Lung tumor cell line is measured as a screen for anti-cancer activity. Cells are grown in 96 well plates and exposed to the test compound for 48 hours. Compounds are tested at a single concentration, which is 10^-5 M for most compounds. The reported endpoint is percent growth (GI% or GIPRCNT), where numbers from 0 - 100% represent growth inhibition, and numbers from -100% - 0 represent cell death. For example, a value of 40 represents 60% growth inhibition. A value of 0 means no net growth occurred over the course of the experiment. A value of -40 indicates 40% of cells at the beginning of the experiment died by the end of the experiment. A value of -100 means all cells are dead at the end of the experiment.
# NCI-60 Human Tumor Cell Lines Screen was performed using the standard one-dose NCI protocol, which is described in more detail at https://dtp.cancer.gov/discovery_development/nci-60/default.htm.
# Compounds with GIPRCNT values below 10 were considered active. Activity score was based on GIPRCNT using the following formula: […]
# Score is 0 for GIPRCNT values of 100 or above, 50 for GIPRCNT values of 0, and 100 for GIPRCNT values of -100.
row,Structure (SMILES),growth
1,COc1ccc(C2c3sc4ccc(C)cc4c3Oc3nc(N)nc(N)c32)cc1 (stereo not given),88.8%
2,Cc1ccc2sc3c(c2c1)Oc1nc[nH]c(=O)c1C3c1cccc(F)c1 (stereo not given),102%
3,Cn1cc(-c2cc3nc(-c4c[nH]c5ccccc45)cc(N)n3n2)c2cc(Cl)ccc21,-58.2% (active)
4,Cn1cc(-c2nnc(N)nc2-c2c[nH]c3ccccc23)c2cc(Br)cnc21,42.3%
5,C#CCOc1cc(N(CC)CC)ccc1C(C(=O)NC(C)(C)C)N(C(=O)C1CCc2cc(F)ccc2O1)c1ccc(F)cc1F (stereo not given),26.4%
6,COc1ccc(Cc2nn(CC(=O)N/N=C/c3ccc(Br)cc3)c(=O)c3c(C)noc23)cc1,9.38% (active)
7,Cn1cc(-c2nnc(N)nc2-c2c[nH]c3ccc(F)cc23)c2cc(Br)cnc21,39.7%
8,O=C(Nc1ccc(OCC(=O)c2ccc(Cl)cc2)cc1)Nc1ccc(Cl)c(C(F)(F)F)c1,27.6%
9,COc1cc(C2CC(c3ccc(Oc4ccc(Cl)cc4)cc3)=NN2c2nc(-c3ccc(Cl)cc3)c(C#N)c(N3CCOCC3)n2)cc(OC)c1OC (stereo not given),107%
10,O=C(Nc1ccc(Oc2ncnc3scc(Nc4n[nH]c(=S)s4)c23)cc1)C1(C(=O)Nc2cccc(C(F)(F)F)c2)CC1,81.9%
11,O=C(c1ccccc1)c1ccc2nc(-c3ccccc3Br)[nH]c2c1,-22.4% (active)
12,Cc1ccc2c(c1)C(=O)/C(=C/c1c[nH]c3ccccc13)S2,33.6%
13,Nc1nnc(-c2c[nH]c3ncc(Br)cc23)c(-c2c[nH]c3ccc(Br)cc23)n1,26.5%
14,O=C(c1ccc(F)cc1)C(c1c[nH]c2ccccc12)c1c[nH]c2ccccc12,33.9%
15,O=C1NC(=S)S/C1=C\c1cn(-c2ccccc2)nc1-c1ccc([N+](=O)[O-])cc1,9.76% (active)
16,CCOC(=O)c1ccc(NC(=O)CSC(CC(=O)c2sc(Nc3ccccn3)nc2C)c2ccccc2F)cc1 (stereo not given),-40.7% (active)
17,O=C(CC(=O)Nc1ccc(Oc2ncnc3scc(Nc4n[nH]c(=S)s4)c23)cc1)Nc1ccc(Br)cc1,107%
18,O=C(Nc1ccc(OCc2ccc(F)cc2)cc1)Nc1ccc(Cl)c(C(F)(F)F)c1,6.77% (active)
19,Cc1ccc2c(c1)C(=O)/C(=C/c1ccc([N+](=O)[O-])cc1)S2,92.5%
20,CC1(C)CC(=O)C2=C(C1)N(Cc1ccc(C(=O)O)cc1)C1=C(C(=O)CC(C)(C)C1)C2c1ccc(Cl)cc1,104%

row,Structure (SMILES),growth
1,O=C1NC2C=CC=CC2/C1=C1/SC(=S)N(C2CC(=O)N(c3ccc(Br)cc3)C2=O)C1=O (stereo not given),100%
2,Cc1cc(N=C2NC(=O)/C(=C/c3cc(C(C)(C)C)c(O)c(C(C)(C)C)c3)S2)n[nH]1,0.397% (active)
3,O=[N+]([O-])c1cccc(-c2nnc3c(/C=C/c4ccccc4O)nc4ccccc4n23)c1,28.8%
4,COc1ccc(NCc2cn(-c3ccc(C(=O)O)cc3)nc2-c2ccc(F)cc2)cc1C(F)(F)F,37.2%
5,O=C(CC(=O)Nc1ccc(Oc2ncnc3scc(Nc4n[nH]c(=S)s4)c23)cc1)Nc1ccc(Cl)cc1,85.5%
6,COc1cc2oc(-c3cccc(C(=O)Nc4ccc(Cl)cc4)c3)cc(=O)c2c(OCCNC(=O)[C@@H](N)CO)c1OC,40.2%
7,Cn1cc(-c2nc(N)nnc2-c2c[nH]c3ccccc23)c2cc(Br)cnc21,4.09% (active)
8,CC1[C@H]2[C@H](C[C@H]3[C@@H]4CC=C5c6sc(Nc7cccc(Cl)n7)nc6CC[C@]5(C)[C@H]4CC[C@@]32C)O[C@]12CC[C@@H](C)CO2 (stereo not given in full),85.7%
9,Cn1cc(/C=C(/SS/C(=C/c2cn(C)c3cccc(C(=O)O)c23)C(=O)O)C(=O)O)c2c(C(=O)O)cccc21,110%
10,Cc1ccc(COc2ccc(NC(=O)Nc3ccc(Cl)c(C(F)(F)F)c3)cc2)cc1,59.5%
11,O=C(CSc1nc2ccccc2c(=O)n1-c1ccc(Cl)cc1)Nc1ccc(-c2nc3ccc([N+](=O)[O-])cc3[nH]2)cc1,21.1%
12,COc1ccc(Cc2nn(CC(=O)N/N=C/c3ccc([N+](=O)[O-])cc3)c(=O)c3c(C)noc23)cc1,16.6%
13,CCOc1ccc(/C=N/NC(=O)Cn2nc(Cc3ccc(OC)cc3)c3onc(C)c3c2=O)cc1,-7.59% (active)
14,Cc1ccc(-c2nc(C#N)c(S(=O)(=O)N3CCN(S(C)(=O)=O)CC3)o2)cc1,79.9%
15,COc1ccc(C2OC[C@@]3(C)C4CC[C@]5(C)C(CC=C6C7CC(C)(C)CC[C@]7(C(=O)O)CC[C@]65C)[C@@]4(C)C[C@@H](O)[C@@H]3O2)cc1 (stereo not given in full),69.1%
16,COc1cc(Nc2nc(O)c(/C=C3\C=Nc4ccccc43)s2)cc(OC)c1OC,-77.6% (active)
17,O=C(CN1CCN(c2ncnc3c2cnn3-c2ccccc2)CC1)Nc1ccc(Br)cc1,57.7%
18,O=C(c1ccc(Cl)cc1)C(c1c[nH]c2ccccc12)c1c[nH]c2ccccc12,-53.5% (active)
19,COc1ccc(OC)c(-n2cc(C#N)c(N)c2C(=O)c2ccc(Cl)cc2Cl)c1,32.9%
20,COc1ccc(Cn2cc(C#N)c(N)c2C(C)=O)c(OC)c1,108%
